Experimental data taken from the supplement of paper PMC6992640.
± gives the standard deviation of the averaged measurements.

What follows are compounds tested on HCI01 (cells of a triple-negative basal-like breast cancer xenograft) (assay: cell viability (% of vehicle); higher = less cytotoxic). Details: 10 µM; 72 h.
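Note: PDX cells carrying CMV promoter-driven luciferase, viability read as total photon flux per second by IVIS imaging following D-luciferin, vehicle control 0.1% DMSO.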

In order of rising cell viability:
1. CC(NCCCc1cccc(C(F)(F)F)c1)c1cccc2ccccc12 (stereo unspecified) [Cinacalcet]  33.2 ± 2.7
2. Cl.Clc1ccccc1CN1CCc2sccc2C1 [Ticlopidine HCl]  56.5 ± 32
3. COc1cc(C(=O)O)ccc1NC(=O)C1NC(CC(C)(C)C)C(C#N)(c2ccc(Cl)cc2F)C1c1cccc(Cl)c1F (stereo unspecified)  63.9 ± 30

Each compound was assayed on HCI03 (cells of an ER-positive luminal breast cancer xenograft) in the same assay as above. Details: 10 µM; 72 h.

In order of falling cell viability:
1. COc1cc(C(=O)O)ccc1NC(=O)C1NC(CC(C)(C)C)C(C#N)(c2ccc(Cl)cc2F)C1c1cccc(Cl)c1F (stereo unspecified)  143
2. CC(Oc1cc(-c2cnn(C3CCNCC3)c2)cnc1N)c1c(Cl)ccc(F)c1Cl [(R)-Crizotinib]  135
3. CC(C)Nc1cc(-c2c[nH]c(C(=O)NC(CO)c3cccc(Cl)c3)c2)c(Cl)cn1 (stereo unspecified)  135
4. O=C1C=CC=CC1=C1NC(=C2C=CC=CC2=O)N(c2ccc(C(=O)O)cc2)N1 [Deferasirox]  129
5. CO[C@H]1/C=C/O[C@@]2(C)Oc3c(C)c(O)c4c(O)c(c(/C=N/N5CCN(C6CCCC6)CC5)c(O)c4c3C2=O)NC(=O)/C(C)=C\C=C\[C@H](C)[C@H](O)[C@@H](C)[C@@H](O)[C@@H](C)[C@H](OC(C)=O)[C@@H]1C [Rifapentine]  120
6. CC(C)CC(NC(=O)CNC(=O)c1cc(Cl)ccc1Cl)B(O)O (stereo unspecified)  116
7. CCCCCCCCOc1ccccc1C(=O)Nc1ccc(C(=O)OCC[N+](C)(CC)CC)cc1.[Br-] [Otilonium Bromide]  110
8. Cl.Clc1ccccc1CN1CCc2sccc2C1 [Ticlopidine HCl]  108
9. COC1=C(OC)C(=O)C(CCCCCCCCCCO)=C(C)C1=O [Idebenone]  107
10. CC(C)(C)NC(=O)C1CC2CCCCC2CN1CC(O)C(Cc1ccccc1)NC(=O)C(CC(N)=O)NC(=O)c1ccc2ccccc2n1.CS(=O)(=O)O (stereo unspecified) [Saquinavir mesylate]  104
11. COc1cc(Nc2ncc(F)c(Nc3ccc4c(n3)N(COP(=O)(O)O)C(=O)C(C)(C)O4)n2)cc(OC)c1OC [Fostamatinib (R788)]  102
12. Nc1ccn(C2OC(CO)C(O)C2O)c(=O)n1 (stereo unspecified) [Cytarabine]  101
13. COC(=O)C1=C(C)NC(C)=C(C(=O)OCCN(C)Cc2ccccc2)C1c1cccc([N+](=O)[O-])c1.Cl (stereo unspecified) [Nicardipine HCl]  99.9
14. Cc1ccc(-n2[nH]c(C)c(NN=C3C=CC=C(c4cccc(C(=O)O)c4)C3=O)c2=O)cc1C [Eltrombopag]  94.9
15. CCN(CC)CCCC(C)Nc1ccnc2cc(Cl)ccc12.O=P(O)(O)O.O=P(O)(O)O (stereo unspecified) [Chloroquine diphosphate]  93.1
16. CS(=O)(=O)O.Cc1c(O)cccc1C(=O)NC(CSc1ccccc1)C(O)CN1CC2CCCCC2CC1C(=O)NC(C)(C)C (stereo unspecified) [Nelfinavir Mesylate]  92.1
17. COc1cc(C(=O)NS(=O)(=O)c2ccccc2C)ccc1Cc1cn(C)c2ccc(NC(=O)OC3CCCC3)cc12 [Zafirlukast]  87.8
18. CCOC(=O)c1c(CSc2ccccc2)n(C)c2cc(Br)c(O)c(CN(C)C)c12.Cl [Arbidol HCl]  87.3
19. Nc1ncn(C2OC(CO)C(O)C2O)c(=O)n1 (stereo unspecified) [5-Azacytidine]  85
20. N.N.O=C([O-])C1(C(=O)[O-])CCC1.[Pt+2] [Carboplatin]  82.7
21. COC(=O)NC(C(=O)NC(Cc1ccccc1)C(O)CN(Cc1ccc(-c2ccccn2)cc1)NC(=O)C(NC(=O)OC)C(C)(C)C)C(C)(C)C (stereo unspecified) [Atazanavir]  80
22. CCC(=C(c1ccccc1)c1ccc(OCCN(C)C)cc1)c1ccccc1.O=C(O)CC(O)(CC(=O)O)C(=O)O [Tamoxifen Citrate]  78.8
23. CNCCCC12CCC(c3ccccc31)c1ccccc12.Cl [Maprotiline HCl]  75.5
24. CCN(CC)CCNC(=O)c1c(C)[nH]c(C=C2C(=O)Nc3ccc(F)cc32)c1C.O=C(O)CC(O)C(=O)O [Sunitinib malate]  73.6
25. CN(C)CCOc1ccc(C(=C(CCCl)c2ccccc2)c2ccccc2)cc1.O=C(O)CC(O)(CC(=O)O)C(=O)O [Toremifene Citrate]  63.8
26. COC(=O)c1ccc2c(c1)NC(=O)C2=C(Nc1ccc(N(C)C(=O)CN2CCN(C)CC2)cc1)c1ccccc1 [Nintedanib (BIBF 1120)]  63.6
27. CCOc1cc2ncc(C#N)c(Nc3ccc(F)c(Cl)c3)c2cc1NC(=O)C=CCN(C)C [Pelitinib (EKB-569)]  60.7
28. CN(C)c1ccc(O)c2c1CC1CC3C(N(C)C)C(=O)C(C(N)=O)=C(O)C3(O)C(=O)C1=C2O.Cl (stereo unspecified) [Minocycline HCl]  59.2
29. Oc1c(Cl)cc(Cl)c2cccnc12 [Chloroxine]  56.7
30. O=C(NC1CCN(CCCCC2(C(=O)NCC(F)(F)F)c3ccccc3-c3ccccc32)CC1)c1ccccc1-c1ccc(C(F)(F)F)cc1 [Lomitapide]  49.3
31. CCCCc1oc2ccc(NS(C)(=O)=O)cc2c1C(=O)c1ccc(OCCCN(CCCC)CCCC)cc1.Cl [Dronedarone HCl]  48
32. COc1cc(Nc2c(C#N)cnc3cc(OCCCN4CCN(C)CC4)c(OC)cc23)c(Cl)cc1Cl [Bosutinib (SKI-606)]  48
33. CNC(=O)c1cc(Oc2ccc(NC(=O)Nc3ccc(Cl)c(C(F)(F)F)c3)c(F)c2)ccn1 [Regorafenib]  48
34. CC(NCCCc1cccc(C(F)(F)F)c1)c1cccc2ccccc12.Cl (stereo unspecified) [Cinacalcet HCl]  46.8
35. COc1cc2nccc(Oc3ccc(NC(=O)C4(C(=O)Nc5ccc(F)cc5)CC4)cc3)c2cc1OC.O=C(O)CC(O)C(=O)O [Cabozantinib malate (XL184)]  45.4
36. O=C(C=Cn1cnc(-c2cc(C(F)(F)F)cc(C(F)(F)F)c2)n1)NNc1cnccn1  41
37. Cl.OC(c1cc(C(F)(F)F)nc2c(C(F)(F)F)cccc12)C1CCCCN1 (stereo unspecified) [Mefloquine hydrochloride]  40.5
38. CC(NCCCc1cccc(C(F)(F)F)c1)c1cccc2ccccc12 (stereo unspecified) [Cinacalcet]  34.2
